Molecules are shown by their SMILES.

The assay has as its target T1, Aspartate--tRNA(Asp/Asn) ligase (Mycobacterium tuberculosis (strain ATCC 25618 / H37Rv)) (UniProt P9WFW3).
T1 sequence (whole entry): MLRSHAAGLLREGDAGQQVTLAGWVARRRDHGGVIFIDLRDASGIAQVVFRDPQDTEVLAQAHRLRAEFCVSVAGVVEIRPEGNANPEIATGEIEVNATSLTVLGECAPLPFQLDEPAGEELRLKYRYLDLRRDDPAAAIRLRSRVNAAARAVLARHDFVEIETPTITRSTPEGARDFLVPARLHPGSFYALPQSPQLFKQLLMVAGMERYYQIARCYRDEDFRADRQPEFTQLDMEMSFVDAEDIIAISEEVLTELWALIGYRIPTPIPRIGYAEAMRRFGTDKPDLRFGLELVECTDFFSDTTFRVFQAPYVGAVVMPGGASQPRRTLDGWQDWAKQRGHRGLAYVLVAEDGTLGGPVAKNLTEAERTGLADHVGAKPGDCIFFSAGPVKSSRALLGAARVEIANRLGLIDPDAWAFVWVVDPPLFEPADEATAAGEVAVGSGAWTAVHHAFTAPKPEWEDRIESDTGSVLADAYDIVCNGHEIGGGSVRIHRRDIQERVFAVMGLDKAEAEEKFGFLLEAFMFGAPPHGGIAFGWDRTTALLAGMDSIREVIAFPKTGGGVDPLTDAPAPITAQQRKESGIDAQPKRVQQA
The experiment in a line: Assay for Asp RNA synthetase-1 from Mycobacterium tuberculosis. Also on record: scale not given: in the data most compounds retested in dose-response had high values. To be noted: 30 µM. In kind it is functional.
Consider `Cc1ccn(-c2ccc(C(=O)N3CCCC(C(N)=O)C3)cc2)n1` (stereo not given), for which the Percent Effect was -3.4%.
Under `CCc1cnc(N2CC3(CCN(C(=O)c4ccoc4)C3)C2)nc1` stands -4.49%.
Take `CC(C)c1nc2c(n1C)CCN(CC(=O)Nc1nccs1)C2`: the Percent Effect was -1.5%.
Under `CNS(=O)(=O)CCCN1CCCC1c1noc(C2CC2)n1` (stereo not given) stands -2.37%.
As to `COc1ccccc1CC1CCCN(CC(N)=O)C1` (stereo not given), the Percent Effect is -3.29%.
`CCOC(=O)[C@]12CCCN(Cc3nccs3)C[C@H]1CN(C(C)=O)C2`: the Percent Effect worked out at 2.52%.
For `Cc1ccc(CN2CCC3(CC2)CC(c2cccnc2)CO3)s1` (stereo not given) the value was -2.49%; for `O=C(CCNc1ncccn1)NCCOc1ccc2c(c1)CCC2`, 1.63%; for `CC(C)c1noc(CCC(=O)NCC2CCS(=O)(=O)C2)n1` (stereo not given), -3.63%.
For `CN1CCN(C(=O)NC2CC2)Cc2cccnc21`, the Percent Effect was 8.44%.
As to `COc1ccc(-n2ncc(C(=O)NCC3COC(C)(C)O3)c2N)cc1` (stereo not given), the Percent Effect was -2.49%.
Take `Cc1nccn1CC1CCCN1S(=O)(=O)Cc1ccccc1` (stereo not given): the Percent Effect is -1.4%.
Under `COCC1CN(CC2CC2)Cc2nn(C)cc21` (stereo not given) stands 12.6%.
For `CC(=O)Nc1nc(C2CCN(CC(N)=O)CC2)cs1` the value was -7.79%; for `C1CC(NCc2nc(C3CC3)no2)CN(Cc2noc(C3CC3)n2)C1` (stereo not given), -2.94%; for `CCN(CC)C(CNS(=O)(=O)c1ccc(C(=O)NC)cc1)c1ccco1` (stereo not given), -2.1%.
Turning to `O=C(c1nc(-c2ccc3cc[nH]c3c2)no1)N1CCCC1`, the Percent Effect was -0.958%.
Under `CC(C)c1nc(CN2CCCCC2)cs1` stands -3.66%.
Under `COc1ccccc1[C@@H]1CN(C(=O)c2csc(C)n2)C[C@H]1C(=O)O` stands 2.17%; under `CCn1cc(NC(=O)NCC(O)COc2cccc(F)c2)cn1` (stereo not given), 1.57%.
